Reference: PubChem BioAssay (NCATS)
Results filed as inconclusive are left out. The source made the active and inactive calls. The call rests on the fitted dose curve; in most records, active means well fitted curve in the direction sought with a large enough effect; inconclusive means small, poorly fitted or top-dose-only effect, or another doubt; inactive means no such curve, though single readings can be large; an effect the other way counts as inactive or inconclusive. Positions of bridges follow the written chain, without caps; N, C: chain ends. Non-standard residues stand in square brackets, D forms with d. Residues, ends and D or L forms follow the SMILES beside them. ξ: configuration not given here. *: point of attachment. Octanoyl(6-Me) = CCC(C)CCCCC(=O)*; ξThr(3R) = C[C@@H](O)C(N)C(=O)O; dDab = NCC[C@@H](N)C(=O)O; Dab = NCC[C@H](N)C(=O)O

Experiments:
[1] = Quantitative High-Throughput drug screen in 47 multiple myeloma cell lines against the NCATS MIPE library collection: JIM3_ECACC cell viability assay (AID 1918963; further: nearly all actives have a fitted effect of over 35% in size)
How it was run: (§1)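 CellTiter-Glo luminescence (ATP) after 48 h compound exposure, 37C/5% CO2; 500 cells/well; MIPE 4.0 approved/investigational drugs pinned in; DMSO = 100%, media only = 0% viability.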

[2] = Quantitative High-Throughput drug screen in 47 multiple myeloma cell lines against the NCATS MIPE library collection: JIM1_ECACC cell viability assay (AID 1918964)
How it was run: as §1

[3] = Quantitative High-Throughput drug screen in 47 multiple myeloma cell lines against the NCATS MIPE library collection: INA6_PLB cell viability assay (AID 1918965; further: nearly all actives have a fitted effect of over 55% in size)
How it was run: (§2)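 Myeloma cells (500 per well) were exposed to MIPE 4.0 compounds by pin transfer and incubated 48 hours at 37C, 5% CO2. Viability was read as ATP by CellTiter-Glo luminescence, normalised to DMSO (100%) and media-only (0%) wells.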

[4] = Quantitative High-Throughput drug screen in 47 multiple myeloma cell lines against the NCATS MIPE library collection: JJN3_DSMZ cell viability assay (AID 1918966; further: nearly all actives have a fitted effect of over 50% in size)
How it was run: as §1

[5] = Quantitative High-Throughput drug screen in 47 multiple myeloma cell lines against the NCATS MIPE library collection: Karpas25_ECACC cell viability assay (AID 1918968; further: nearly all actives have a fitted effect of over 35% in size)
How it was run: as §1

[6] = Quantitative High-Throughput drug screen in 47 multiple myeloma cell lines against the NCATS MIPE library collection: KMS12BM_JCRB cell viability assay (AID 1918971); further: nearly all actives have a fitted effect of over 35% in size
How it was run: (§3)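 We plated 500 myeloma cells per well, pinned in MIPE 4.0 compounds, and incubated for 48 hours at 37C. ATP was then quantified with CellTiter-Glo, with DMSO and media-only wells defining 100% and 0%.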

[7] = Quantitative High-Throughput drug screen in 47 multiple myeloma cell lines against the NCATS MIPE library collection: KMS12PE_JCRB cell viability assay (AID 1918972); further: nearly all actives have a fitted effect of over 30% in size
How it was run: as §2

[8] = Quantitative High-Throughput drug screen in 47 multiple myeloma cell lines against the NCATS MIPE library collection: KMS20_JCRB cell viability assay (AID 1918973); further: nearly all actives have a fitted effect of over 45% in size
How it was run: as §1

[9] = Quantitative High-Throughput drug screen in 47 multiple myeloma cell lines against the NCATS MIPE library collection: KMS21BM_JCRB cell viability assay (AID 1918974); details: ATP luminescence, 48 h; viability: at 45.8 µM (top of the series)
How it was run: as §1

[10] = Quantitative High-Throughput drug screen in 47 multiple myeloma cell lines against the NCATS MIPE library collection: KMS26_JCRB cell viability assay (AID 1918975); further: nearly all actives have a fitted effect of over 45% in size
How it was run: as §3

[11] = Quantitative High-Throughput drug screen in 47 multiple myeloma cell lines against the NCATS MIPE library collection: MMM1_PLB cell viability assay (AID 1918976); further: nearly all actives have a fitted effect of over 35% in size
How it was run: (§4)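 Myeloma cells (500/well) treated with MIPE 4.0 compounds for 48 h at 37 °C, 5% CO2. Viability read as ATP via CellTiter-Glo luminescence after 5 min at RT; DMSO-only wells = 100%, media-only = 0% viability.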

[12] = Quantitative High-Throughput drug screen in 47 multiple myeloma cell lines against the NCATS MIPE library collection: MOLP8_DSMZ cell viability assay (AID 1918977); further: nearly all actives have a fitted effect of over 45% in size
How it was run: as §4

[13] = Quantitative High-Throughput drug screen in 47 multiple myeloma cell lines against the NCATS MIPE library collection: NCIH929_DSMZ cell viability assay (AID 1918978); further: nearly all actives have a fitted effect of over 35% in size
How it was run: as §4

[14] = Quantitative High-Throughput drug screen in 47 multiple myeloma cell lines against the NCATS MIPE library collection: MM1S_ATCC cell viability assay (AID 1918980); further: nearly all actives have a fitted effect of over 45% in size
How it was run: as §4

[15] = Quantitative High-Throughput drug screen in 47 multiple myeloma cell lines against the NCATS MIPE library collection: MM1R_ATCC cell viability assay (AID 1918981); further: nearly all actives have a fitted effect of over 35% in size
How it was run: as §4

[16] = Quantitative High-Throughput drug screen in 47 multiple myeloma cell lines against the NCATS MIPE library collection: H1112_PLB cell viability assay (AID 1918967; further: nearly all actives have a fitted effect of over 30% in size)
How it was run: as §1

[17] = Quantitative High-Throughput drug screen in 47 multiple myeloma cell lines against the NCATS MIPE library collection: KMS27_JCRB cell viability assay (AID 1918970); details: KMS27 myeloma cells, CellTiter-Glo ATP viability, 48 h; viability (% of DMSO): at 45.8 µM (top of the series); further: nearly all actives have a fitted effect of over 30% in size
How it was run: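 Each line is seeded at 500 cells per well and treated with library compounds for 48 hours under 37 °C, 5% CO2. CellTiter-Glo is then added for 5 min at room temperature before median relative luminescence is recorded.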

[18] = Quantitative High-Throughput drug screen in 47 multiple myeloma cell lines against the NCATS MIPE library collection: LP1_DSMZ cell viability assay (AID 1918982); further: nearly all actives have a fitted effect of over 35% in size
How it was run: as §4

[19] = Quantitative High-Throughput drug screen in 47 multiple myeloma cell lines against the NCATS MIPE library collection: OCIMY1_PLB cell viability assay (AID 1918979); further: nearly all actives have a fitted effect of over 35% in size
How it was run: as §4
Potency means the concentration at half of the fitted maximal effect.

Row | SMILES | Potency [1] | Potency [2] | Potency [3] | Potency [4] | Potency [5] | Potency [6] | Potency [7] | Potency [8] | Potency [9] | Potency [10] | Potency [11] | Potency [12] | Potency [13] | Potency [14] | Potency [15] | Potency [16] | Potency [17] | Potency [18] | Potency [19]
1 | CNC(=O)c1cccc(-c2ccc3c(N4CCOC[C@H]4C)nc(N4CCOC[C@H]4C)nc3n2)c1 | 0.0418 µM (active) | 0.0132 µM (active) | 0.526 µM (active) | 0.0743 µM (active) | 0.0743 µM (active) | 0.0166 µM (active) | 0.469 µM (active) | 0.0935 µM (active) | 0.166 µM (active) | 1.18 µM (active) | 0.0166 µM (active) | 0.0235 µM (active) | 0.0166 µM (active) | 0.0833 µM (active) | 0.0662 µM (active) | – | – | – | –
2 | Cc1onc(-c2ccccc2)c1C(=O)N[C@@H]1C(=O)N2[C@@H](C(=O)O)C(C)(C)S[C@@H]12 | inactive | inactive | – | – | inactive | inactive | inactive | – | – | inactive | – | – | – | – | – | inactive | – | – | –
3 | COc1ccc2c(c1OC)C(=O)OC2[C@H]1c2c(cc3c(c2OC)OCO3)CCN1C (stereo not given in full) | 0.0833 µM (active) | 0.001 µM (active) | 0.0526 µM (active) | 5.26 µM (active) | 0.235 µM (active) | 0.0418 µM (active) | 0.105 µM (active) | – | 0.148 µM (active) | 3.32 µM (active) | 2.64 µM (active) | – | 1.87 µM (active) | 0.332 µM (active) | 0.418 µM (active) | 0.235 µM (active) | 0.132 µM (active) | 0.132 µM (active) | –
4 | CN1CCCN(C(=O)c2cccc(-c3ccc(C=C4C(=O)Nc5ccc(Cl)cc54)o3)c2)CC1 | 26.4 µM (active) | 6.62 µM (active) | 7.43 µM (active) | 18.7 µM (active) | 8.33 µM (active) | 23.5 µM (active) | 7.43 µM (active) | 4.69 µM (active) | – | 18.7 µM (active) | 8.33 µM (active) | – | 20.9 µM (active) | 14.8 µM (active) | 5.9 µM (active) | 26.4 µM (active) | 3.32 µM (active) | – | –
5 | COc1cc(C)c(Sc2cnc(NC(=O)c3ccc(CNC(C)C(C)(C)C)cc3)s2)cc1C(=O)N1CCN(C(C)=O)CC1 (stereo not given) | 3.72 µM (active) | 1.48 µM (active) | 14.8 µM (active) | 10.5 µM (active) | 4.69 µM (active) | 16.6 µM (active) | 5.26 µM (active) | 3.72 µM (active) | – | 16.6 µM (active) | 7.43 µM (active) | 8.33 µM (active) | 3.32 µM (active) | 4.18 µM (active) | 5.9 µM (active) | 5.9 µM (active) | – | 16.6 µM (active) | 14.8 µM (active)
6 | O=C(C=CC#Cc1cccc(NS(=O)(=O)c2ccccc2)c1)NO | 5.26 µM (active) | 1.32 µM (active) | 0.743 µM (active) | 2.35 µM (active) | 0.833 µM (active) | 1.48 µM (active) | 1.18 µM (active) | 2.35 µM (active) | – | 3.32 µM (active) | – | 0.935 µM (active) | 1.18 µM (active) | 1.87 µM (active) | 1.48 µM (active) | 2.96 µM (active) | – | 0.935 µM (active) | 2.96 µM (active)
7 | CCC(C)CCCCC(=O)N[C@@H](CCN)C(=O)NC(C(=O)N[C@H](CCN)C(=O)N[C@@H]1CCNC(=O)C([C@@H](C)O)NC(=O)[C@@H](CCN)NC(=O)[C@@H](CCN)NC(=O)[C@@H](CC(C)C)NC(=O)[C@H](Cc2ccccc2)NC(=O)[C@H](CCN)NC1=O)[C@@H](C)O (stereo partly drawn) ({Octanoyl(6-Me)}-[Dab][ξThr(3R)][dDab][dDab][Dab]F[dL][dDab][dDab][ξThr(3R)]; lactam 4-C) | inactive | inactive | – | inactive | – | – | inactive | – | – | – | – | inactive | inactive | – | inactive | inactive | inactive | inactive | inactive
8 | C[C@@H]1C(=O)O[C@H]2CC34[C@H]5C[C@@H](C(C)(C)C)C36[C@H](OC(=O)[C@@H]6O)O[C@@]4(C(=O)O5)[C@]21O (stereo not given in full) | inactive | inactive | inactive | – | inactive | inactive | inactive | inactive | – | inactive | – | inactive | – | – | inactive | inactive | – | – | –
9 | C[C@H](NCc1ccc(OCc2cccc(F)c2)cc1)C(N)=O | 2.96 µM (active) | 3.72 µM (active) | 1.32 µM (active) | 8.33 µM (active) | 2.35 µM (active) | 8.33 µM (active) | 1.87 µM (active) | – | – | 18.7 µM (active) | 11.8 µM (active) | 2.64 µM (active) | 2.64 µM (active) | 9.35 µM (active) | 7.43 µM (active) | 5.9 µM (active) | 1.66 µM (active) | 11.8 µM (active) | 10.5 µM (active)
10 | O=C1NC(=O)[C@@H](c2cn3c4c(cccc24)CCC3)[C@H]1c1c[nH]c2ccccc12 | 0.118 µM (active) | 0.0469 µM (active) | 0.209 µM (active) | 16.6 µM (active) | 0.833 µM (active) | 0.209 µM (active) | 0.148 µM (active) | 0.105 µM (active) | – | 16.6 µM (active) | – | – | 11.8 µM (active) | 18.7 µM (active) | 14.8 µM (active) | 1.66 µM (active) | 0.0833 µM (active) | 1.05 µM (active) | –
11 | Nc1nc2c(c(=O)[nH]1)N(C=O)[C@H](CNc1ccc(C(=O)N[C@@H](CCC(=O)O)C(=O)O)cc1)CN2 | inactive | inactive | inactive | – | inactive | inactive | inactive | – | – | – | – | – | inactive | – | – | inactive | inactive | – | inactive
